Legend:
Assay in all cases: PBM binding z-score (relative to random genomic background probes); higher = stronger binding; sequences stand for … in GC…GCGATTGACAGCGTAGAATGAAGG
[1] = tested on: FXR:RXRa (NR concentration 270 nM, RXRa partner concentration 90 nM)
Procedure, shortened: (§1)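 On custom Agilent 4×180K arrays, double-stranded probes with 34-nt variable regions carried direct-repeat seeds, single-nucleotide variants, half-site ablations or random human genomic background. Ligand-free nuclear receptor dimers were applied for 1 h, and binding was read with antibodies against each partner (one per run). Binding z-scores come from regression-normalized fluorescence, with the random background probes as reference.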

[2] = tested on: LXRa:RXRa (NR concentration 270 nM, RXRa partner concentration 90 nM)
Procedure, shortened: as §1

[3] = tested on: LXRa homodimer (NR concentration 270 nM)
Procedure, shortened: as §1

[4] = tested on: LXRb:RXRa (NR concentration 270 nM, RXRa partner concentration 90 nM)
Procedure, shortened: as §1

[5] = tested on: LXRb homodimer (NR concentration 270 nM)
Procedure, shortened: as §1

[6] = tested on: PPARa:RXRa (NR concentration 270 nM, RXRa partner concentration 90 nM)
Procedure, shortened: as §1

[7] = tested on: PPARg:RXRa (NR concentration 180 nM, RXRa partner concentration 90 nM)
Procedure, shortened: as §1

[8] = tested on: PPARg:RXRa 270nM:90nM, anti-RXR (NR concentration 270 nM, RXRa partner concentration 90 nM)
Procedure, shortened: as §1

[9] = tested on: PPARg:RXRa 30nM:10nM, anti-RXR (NR concentration 30 nM, RXRa partner concentration 10 nM)
Procedure, shortened: as §1

[10] = tested on: PPARg:RXRa 90nM:30nM, anti-RXR (NR concentration 90 nM, RXRa partner concentration 30 nM)
Procedure, shortened: as §1

Sequence | PBM binding z-score [1] | PBM binding z-score [2] | PBM binding z-score [3] | PBM binding z-score [4] | PBM binding z-score [5] | PBM binding z-score [6] | PBM binding z-score [7] | PBM binding z-score [8] | PBM binding z-score [9] | PBM binding z-score [10]
GCTGCTAGGTCAGGTTGGTCGGCTAACGGGTACG | 1.01 | 0.53 | -0.245 | 0.0524 | -0.665 | 1.04 | 0.113 | 0.773 | -0.581 | 0.235
ATCGAAAGGTCGAGGAGGTGAGTATACACCGTTT | 4.46 | 3.42 | -0.194 | 2.55 | 0.629 | 4.26 | 2.8 | 3.19 | 0.595 | 2.06
CTTTACGGGTCAAGGTTATAGCACGGGTGGTACG | 5.72 | 4.66 | 1.01 | 3.35 | 0.665 | 5.26 | 5.26 | 5.41 | 2.59 | 4.51
ATATGTAGGTAACATCCGGGTCATTCAGGCTATG | 1.82 | 2.79 | 0.798 | 2.48 | 0.596 | 4.36 | 5.15 | 4.17 | 1.8 | 3.15
CGAACCAGGTCAAAGGACAGTGAAAGGCGACGTA | 5.18 | 3.73 | 0.284 | 2.63 | -0.254 | 5.27 | 7.61 | 7.03 | 4.9 | 6.76
AGTCATAGTTCACTAGGTAACGTAAGATTCAGCT | 0.829 | 1.51 | 0.415 | 1.11 | 0.233 | 3.01 | 3.89 | 3.82 | 1.59 | 2.88
CCGACTGGGCCATTCAGAGGTCATTGATCATATG | 2.92 | 4.38 | 6.59 | 3.54 | -0.323 | 3.44 | 1.4 | 2.29 | 0.268 | 1.42
ATATGTAGGTTAGAGTCATTCAGAAAGTAGGGAA | 0.573 | 1.04 | 0.277 | 1.02 | 0.605 | 2.75 | 4.27 | 4.03 | 1.69 | 3.08
ATATGTAGGTTAGGGTCATTCTGAAAGTAGGGAA | 4.59 | 3.97 | 1.34 | 4.53 | 1.8 | 5.46 | 7.45 | 6.24 | 3.83 | 5.9
TGAATGACGTTAAAGATCAGGGAACGTGGCGTCG | -0.238 | -0.18 | -0.178 | -0.538 | 0.178 | -0.0143 | 0.989 | 1.26 | 0.931 | 1.28
TAGCCTAGGTCAGATCGGGCGAGTATACGCTATA | 1.73 | 1.03 | -0.449 | 0.569 | -0.387 | 1.58 | 0.654 | 1.08 | -0.174 | 0.958
TAGCCAAGGTCATTCAGGGGCCAGTATAGAAAGC | 7.35 | 5.84 | 1.66 | 4.6 | 2.35 | 5.19 | 4.6 | 4.81 | 1.47 | 3.17
ATATGTAGGATATCGGGTCATTCAGTTTGCGCAT | 1.64 | 1.98 | 0.589 | 2.02 | 0.577 | 3.05 | 2.36 | 2.9 | 1.16 | 2.09
CGTCGGAGGACAACAGGAGGTCAGAGCTGCCAGA | 1.46 | 2.29 | 2.3 | 1.48 | -0.649 | 1.98 | 0.434 | 0.482 | -0.532 | 0.226
CCTAGCAGGCCAGGGTCACCCAAGCATTTCGCTT | 2.7 | 1.95 | -0.482 | 2.3 | -1.1 | 3.82 | 1.34 | 2.02 | -0.0989 | 1.43
ATATGTAGGTTAGGGTCATTCAAAAAGTAGGGAA | 4.97 | 4.06 | 1.57 | 4.59 | 1.42 | 5.83 | 7.96 | 7.02 | 4.85 | 6.73
CAAACTAGGTCAAAGGTCAAAGTAGAGCCAACCA | 8.58 | 7.15 | 5.51 | 7.55 | 2.88 | 7.99 | 13.8 | 11.5 | 13 | 13.8
ATCGAATGGTCGTGAGGTGAGTATACAGAAAGGC | 0.132 | -0.131 | -0.134 | -0.373 | -0.124 | -0.301 | 0.654 | -0.486 | -0.0496 | -0.425
AGTCAAATTTCATCTAGGTAACGTAAGATATGCT | -0.224 | -0.221 | 0.168 | 0.0477 | 0.362 | 0.347 | 1.02 | 0.0693 | 0.291 | 0.178
CGAAATAGGTCAAAGGACAGTGAAAGGCGACGTA | 6.11 | 4.45 | 0.474 | 3.47 | 0.71 | 5.96 | 9.28 | 8.26 | 7.99 | 8.72
CGAACTAGGTCACCAGGACAGTGATGAGGTTGGA | 3.92 | 2.37 | 0.0863 | 1.49 | -0.567 | 4.96 | 8.57 | 6.62 | 4.75 | 6.58
CCGACTGGGGCAAAGGTTACCATGCTCAGTACGA | 1.68 | 1.51 | -0.384 | 1.97 | -0.983 | 5.76 | 11 | 9.85 | 11.5 | 11.4
CGAACTAGGTCAGCAGGACAGTGAAGAGGTTGGA | 1.24 | 0.718 | -0.103 | 0.384 | -0.892 | 3.76 | 5.96 | 5.16 | 2.12 | 4.13
CCTTACGGGTCAAGGTAATAGCACGGGTGGTACG | 5.58 | 3.16 | -0.011 | 2.58 | -0.283 | 4.8 | 4.75 | 4.34 | 1.46 | 3.28
TAGCCAAGGTCAGATCGGGCCAGTATACGCTATA | 5.26 | 3.12 | -0.0844 | 2.55 | 0.145 | 3.85 | 1.88 | 2.35 | 0.514 | 1.53

Sequence | PBM binding z-score [1] | PBM binding z-score [2] | PBM binding z-score [3] | PBM binding z-score [4] | PBM binding z-score [5] | PBM binding z-score [6] | PBM binding z-score [7] | PBM binding z-score [8] | PBM binding z-score [9] | PBM binding z-score [10]
AATACAGGGTCGCTAGGCCAGAGTAGGTACGAAT | 0.424 | 0.524 | -0.204 | 0.525 | -0.053 | 1.37 | 1.05 | 0.765 | 0.105 | 0.482
CGAACTAGGTCACCAGGACAGTTAAGAGGTTGGA | 3.97 | 2.32 | 0.241 | 1.84 | -0.421 | 5.2 | 8.53 | 6.67 | 4.77 | 6.38
CGAACTAGGTCAGAACAGGACATTGAAGGATGAT | 1.42 | 1.55 | 0.178 | 0.649 | -0.13 | 3.32 | 5.42 | 4.48 | 1.68 | 3.62
ACTCGGAGGACAAAGGTCACAGCTACGCCAGTGA | 5.25 | 5.76 | 3.07 | 4.75 | 0.774 | 5.97 | 9.11 | 7.86 | 6.87 | 8.74
TAGCCTAGGTCATTCAGGGGTCAGTATAGAAAGC | 5.8 | 5.2 | 3.94 | 5.72 | 2.32 | 5.18 | 4.13 | 4.56 | 1.78 | 3.3
CGAACTAGGTCACCAGGCCAGTGAAGAGGTTGGA | 4.08 | 2.41 | -0.125 | 1.44 | -0.76 | 5.2 | 8.64 | 7.15 | 4.02 | 6.44
TCTAGCTGGTCAAAGGTCACACACTCGAAATGCG | 5.6 | 6.17 | 3.41 | 5.31 | 0.629 | 6.34 | 10.5 | 9.37 | 9.91 | 10.1
CTCGAAAGGTCGGTTGAGGTGAGTAAACGGATAA | 2.7 | 1.73 | -0.0936 | 1.39 | -0.228 | 2.84 | 0.202 | 1.25 | 0.048 | 0.00835
GCTCGGGGGACAAGGTCAGAGCTTTGTCCGTAGA | 3.46 | 3.46 | 0.143 | 3.96 | 4.29 | 4.25 | 3.61 | 4.54 | 1.72 | 3.56
TAGCCTAGGTCACGGGCCAGTATACCACGCGAAC | 5.68 | 4.12 | 0.223 | 3.33 | -0.137 | 5.41 | 5.67 | 4.7 | 1.91 | 3.23
CAAACTAGGTCACGAAAGGGCAAAGTCGAATGAC | 5.72 | 6.91 | 2.43 | 5.14 | 0.531 | 5.68 | 9.64 | 7.9 | 6.2 | 8.08
CAAACTAGGTCAAGAGGTCAAACTCCGCTTCCCG | 7.36 | 6.74 | 6.8 | 5.98 | 2.74 | 6.77 | 10.1 | 8.55 | 7.7 | 9.09
TCTTATAGATCAATAGAGGTTAAGAAAGTGCGCT | 1.14 | 4.21 | 0.848 | 2 | 0.0677 | 1.92 | 0.685 | 2.02 | 3.21 | 2.51
CCTTACGGGTCACGGGGTTATAGCACGACGAGCG | 7.63 | 5.25 | 0.321 | 4.81 | 0.272 | 6.37 | 8.37 | 7.11 | 3.95 | 6.75
CCTACTGGGCCAATAAGGTCATTGATGCCGATAA | 2.84 | 2.93 | 1.06 | 3.03 | -0.277 | 4.04 | 2.89 | 3.1 | 0.789 | 2.38
CGAACTAGCTCAAAGGACAGTGAAAGGCGACGTA | -0.37 | -0.67 | -0.493 | -0.766 | -0.633 | 0.188 | 1.06 | 2.13 | 0.533 | 1.99
CGAGCTAGGTCAAAGGACAGTGAAAGGCGACGTA | 4.09 | 2.67 | -0.157 | 1.53 | -0.726 | 3.86 | 5.44 | 6.04 | 3.68 | 5.95
CGAACTAGGTCACCAGGACAGTGTAGAGGTTGGA | 4.04 | 2.35 | -0.0613 | 1.77 | -0.589 | 5.08 | 8.54 | 6.85 | 4.68 | 6.46
ATATGTAGGTTACATCCGGGTCATTCTGGCTATG | 2.03 | 3.94 | 1.66 | 3.12 | 0.83 | 4.43 | 6.19 | 4.83 | 2.69 | 3.95
CGTCCAAGGTCACCAGGTCAGTGAAAGCGACGTG | 7.52 | 5.47 | 1.42 | 4.08 | 0.282 | 6.01 | 7.61 | 6.88 | 3.48 | 5.87
CTCGAAAGGTCAGTTGAGGTGAGTATACGGATAA | 6.96 | 5.84 | 1.79 | 4.51 | 2.26 | 5.5 | 4.89 | 5.13 | 1.86 | 4.15
CGGACTAGGTCAAAGGACAGTGAAAGGCGACGTA | 3.87 | 2.49 | -0.041 | 1.67 | -0.542 | 4.93 | 10.2 | 8.4 | 8.49 | 9.55
ATCCAAAGGTCGAGGTGAGTATAGAGAAAGGGAA | 4.69 | 4.08 | 0.242 | 3.36 | 0.755 | 4.91 | 4.74 | 4.86 | 1.7 | 3.57
CGAACTAGGTCACCAGCACAGTGAAGAGGTTGGA | 4.03 | 2.42 | 0.171 | 1.53 | -0.224 | 5.12 | 8.39 | 7.01 | 4.62 | 6.53

From the supplement of paper PMC6555819
